# Columns and labels:
# Test in all cases: DAPPL (digital affinity profiling via proximity ligation, sequencing); 10 mM Tris-HCl pH 7.5, 50 mM NaCl, 1 mM DTT, 4% glycerol, room temperature, 30 min; GST-TFs on glutathione beads, 16-mer random dsDNA library, 0.1% formaldehyde crosslink after washing; high values mean tight binding
# Details in all cases: protein: recombinant; tags: N-terminal GST; dsDNA, one strand shown
# FLI1 = molecular target: T1, FLI1 (Homo sapiens, UniProt Q01543 1-452)
# T1 sequence: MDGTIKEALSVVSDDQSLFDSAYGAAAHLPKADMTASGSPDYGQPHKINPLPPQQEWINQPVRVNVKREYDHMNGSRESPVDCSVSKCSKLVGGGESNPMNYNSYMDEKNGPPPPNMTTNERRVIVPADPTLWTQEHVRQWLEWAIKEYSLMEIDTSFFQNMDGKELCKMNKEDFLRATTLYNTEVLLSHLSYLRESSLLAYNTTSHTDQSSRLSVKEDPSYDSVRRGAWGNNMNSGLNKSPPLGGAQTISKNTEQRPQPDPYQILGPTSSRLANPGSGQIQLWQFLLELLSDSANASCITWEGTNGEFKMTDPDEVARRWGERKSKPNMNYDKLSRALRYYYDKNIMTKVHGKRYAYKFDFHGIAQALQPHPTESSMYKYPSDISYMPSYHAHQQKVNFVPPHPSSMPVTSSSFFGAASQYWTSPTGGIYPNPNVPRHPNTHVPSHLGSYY
# How it was run: (§1)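 After expression in yeast as GST fusions, human transcription factors were bound to glutathione beads, DNA-barcoded and mixed with a tag-only sample. The pools were incubated with 200 nmole of a 16-mer random double-stranded DNA library in Tris/NaCl/DTT/glycerol buffer (30 min, room temperature), washed and crosslinked with 0.1% formaldehyde. Proximity ligation with BsaI/T4 ligase ran for 1 h at 37 °C, before PCR amplification and sequencing on an Illumina NextSeq500. Binding signal is a hexamer's read frequency for a factor divided by its frequency for the tag-only sample.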
# ELK1 = molecular target: T2, ELK1 (Homo sapiens, UniProt P19419 1-428)
# T2 sequence: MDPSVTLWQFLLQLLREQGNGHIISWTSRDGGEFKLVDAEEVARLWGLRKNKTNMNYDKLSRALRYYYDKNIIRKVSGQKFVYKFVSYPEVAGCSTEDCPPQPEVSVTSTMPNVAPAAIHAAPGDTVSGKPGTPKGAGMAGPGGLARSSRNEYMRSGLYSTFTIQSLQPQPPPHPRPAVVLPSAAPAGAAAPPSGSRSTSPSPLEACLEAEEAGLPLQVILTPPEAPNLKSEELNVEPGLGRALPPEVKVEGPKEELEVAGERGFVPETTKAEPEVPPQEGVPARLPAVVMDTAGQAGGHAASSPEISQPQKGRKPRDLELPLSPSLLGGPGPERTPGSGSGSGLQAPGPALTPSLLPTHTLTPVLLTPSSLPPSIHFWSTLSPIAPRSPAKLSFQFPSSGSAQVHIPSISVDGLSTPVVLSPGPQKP
# How it was run: as §1
# GABPA = molecular target: T3, GABPA (Homo sapiens, UniProt Q06546 1-454)
# T3 sequence: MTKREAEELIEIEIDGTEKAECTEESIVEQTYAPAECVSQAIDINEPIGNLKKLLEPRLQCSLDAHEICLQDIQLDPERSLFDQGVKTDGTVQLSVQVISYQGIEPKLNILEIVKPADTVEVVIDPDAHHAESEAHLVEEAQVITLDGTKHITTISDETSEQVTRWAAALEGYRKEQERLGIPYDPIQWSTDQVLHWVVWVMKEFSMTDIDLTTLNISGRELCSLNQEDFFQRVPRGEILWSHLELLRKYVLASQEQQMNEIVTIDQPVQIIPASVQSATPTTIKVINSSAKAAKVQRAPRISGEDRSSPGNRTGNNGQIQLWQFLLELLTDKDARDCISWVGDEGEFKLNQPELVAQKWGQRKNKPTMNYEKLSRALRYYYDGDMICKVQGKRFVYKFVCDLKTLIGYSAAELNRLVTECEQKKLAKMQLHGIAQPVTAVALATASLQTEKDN
# How it was run: as §1
# ERG = molecular target: T4, ERG (Homo sapiens, UniProt P11308 1-479)
# T4 sequence: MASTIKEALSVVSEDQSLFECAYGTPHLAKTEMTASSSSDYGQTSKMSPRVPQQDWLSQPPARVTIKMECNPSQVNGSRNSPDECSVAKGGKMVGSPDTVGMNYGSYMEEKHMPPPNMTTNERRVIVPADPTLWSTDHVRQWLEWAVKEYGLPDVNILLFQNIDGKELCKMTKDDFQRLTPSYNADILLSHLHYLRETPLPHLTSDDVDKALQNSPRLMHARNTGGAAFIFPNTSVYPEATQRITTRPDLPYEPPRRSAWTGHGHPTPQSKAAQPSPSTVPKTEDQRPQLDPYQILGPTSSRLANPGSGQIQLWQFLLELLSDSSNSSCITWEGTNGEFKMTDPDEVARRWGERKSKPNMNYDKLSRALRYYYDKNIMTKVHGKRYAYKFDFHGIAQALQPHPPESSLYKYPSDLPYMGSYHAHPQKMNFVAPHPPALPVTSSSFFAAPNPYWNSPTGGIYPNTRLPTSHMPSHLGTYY
# How it was run: as §1
# ELF1 = ELF1 (Homo sapiens, UniProt P32519 1-619)
# How it was run: as §1
# EHF = molecular target: T5, EHF (Homo sapiens, UniProt Q9NZC4 1-300)
# T5 sequence: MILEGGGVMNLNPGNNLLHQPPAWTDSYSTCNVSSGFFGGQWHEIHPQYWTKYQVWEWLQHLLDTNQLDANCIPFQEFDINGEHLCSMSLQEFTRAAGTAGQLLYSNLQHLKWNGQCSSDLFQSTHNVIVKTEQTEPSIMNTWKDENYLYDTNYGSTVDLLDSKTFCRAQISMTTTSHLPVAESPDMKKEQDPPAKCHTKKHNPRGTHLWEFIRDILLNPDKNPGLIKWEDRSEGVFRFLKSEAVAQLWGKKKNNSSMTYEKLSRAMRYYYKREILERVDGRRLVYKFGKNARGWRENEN
# How it was run: as §1
# SPI1 = SPI1 (Homo sapiens, UniProt P17947 1-270)
# How it was run: as §1
# SPIB = SPIB (Homo sapiens, UniProt Q01892 1-262)
# How it was run: as §1
# ELK3 = molecular target: T6, ELK3 (Homo sapiens, UniProt P41970 1-407)
# T6 sequence: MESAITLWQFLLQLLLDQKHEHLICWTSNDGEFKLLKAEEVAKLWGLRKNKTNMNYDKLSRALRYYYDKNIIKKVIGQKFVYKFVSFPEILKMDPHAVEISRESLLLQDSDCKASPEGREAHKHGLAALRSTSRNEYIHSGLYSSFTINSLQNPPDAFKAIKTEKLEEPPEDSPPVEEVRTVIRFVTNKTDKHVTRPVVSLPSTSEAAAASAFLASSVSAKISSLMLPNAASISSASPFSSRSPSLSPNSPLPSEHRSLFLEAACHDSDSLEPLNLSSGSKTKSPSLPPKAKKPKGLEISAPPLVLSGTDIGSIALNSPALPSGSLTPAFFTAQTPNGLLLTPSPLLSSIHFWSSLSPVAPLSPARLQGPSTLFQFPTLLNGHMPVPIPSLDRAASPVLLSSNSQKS
# How it was run: as §1
# Sequence of ELF1 (P32519 whole entry): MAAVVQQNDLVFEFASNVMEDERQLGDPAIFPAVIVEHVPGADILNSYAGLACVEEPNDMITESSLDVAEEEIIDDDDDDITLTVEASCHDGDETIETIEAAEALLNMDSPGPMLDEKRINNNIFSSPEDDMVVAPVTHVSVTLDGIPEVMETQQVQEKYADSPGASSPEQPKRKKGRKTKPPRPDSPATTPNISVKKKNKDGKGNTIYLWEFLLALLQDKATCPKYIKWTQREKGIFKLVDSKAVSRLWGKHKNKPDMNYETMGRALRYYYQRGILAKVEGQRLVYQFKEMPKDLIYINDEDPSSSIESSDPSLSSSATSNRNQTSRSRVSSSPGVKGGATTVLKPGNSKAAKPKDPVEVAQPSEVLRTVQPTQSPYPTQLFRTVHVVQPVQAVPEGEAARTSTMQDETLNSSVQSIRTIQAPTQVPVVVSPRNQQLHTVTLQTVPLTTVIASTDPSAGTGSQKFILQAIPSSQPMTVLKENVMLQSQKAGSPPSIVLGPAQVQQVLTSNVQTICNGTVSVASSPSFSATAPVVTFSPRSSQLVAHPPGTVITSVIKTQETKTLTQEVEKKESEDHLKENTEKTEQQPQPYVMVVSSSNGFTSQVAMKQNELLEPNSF
# Sequence of SPIB (Q01892 whole entry): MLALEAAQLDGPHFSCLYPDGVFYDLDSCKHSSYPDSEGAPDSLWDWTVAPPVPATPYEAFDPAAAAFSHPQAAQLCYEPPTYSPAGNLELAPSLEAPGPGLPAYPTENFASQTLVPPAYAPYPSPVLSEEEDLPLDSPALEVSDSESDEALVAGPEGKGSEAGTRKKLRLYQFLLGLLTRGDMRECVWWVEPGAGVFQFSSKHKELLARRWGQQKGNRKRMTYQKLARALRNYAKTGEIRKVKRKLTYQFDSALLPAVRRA
Sequence,binding signal (FLI1),binding signal (ELK1),binding signal (GABPA),binding signal (ERG),binding signal (ELF1),binding signal (EHF),binding signal (SPI1),binding signal (SPIB),binding signal (ELK3)
TTTTAC,"1.45 fold enrichment (6-mer frequency, TF over GST control)","1.27 fold enrichment (6-mer frequency, TF over GST control)","1.33 fold enrichment (6-mer frequency, TF over GST control)","1.3 fold enrichment (6-mer frequency, TF over GST control)","1.39 fold enrichment (6-mer frequency, TF over GST control)","1.45 fold enrichment (6-mer frequency, TF over GST control)","1.37 fold enrichment (6-mer frequency, TF over GST control)","1.4 fold enrichment (6-mer frequency, TF over GST control)","1.39 fold enrichment (6-mer frequency, TF over GST control)"
TTAGGG,"1.03 fold enrichment (6-mer frequency, TF over GST control)","1.14 fold enrichment (6-mer frequency, TF over GST control)","1.13 fold enrichment (6-mer frequency, TF over GST control)","1.15 fold enrichment (6-mer frequency, TF over GST control)","1.11 fold enrichment (6-mer frequency, TF over GST control)","1.13 fold enrichment (6-mer frequency, TF over GST control)","1.25 fold enrichment (6-mer frequency, TF over GST control)","1.17 fold enrichment (6-mer frequency, TF over GST control)","1.07 fold enrichment (6-mer frequency, TF over GST control)"
CGATCT,"1.37 fold enrichment (6-mer frequency, TF over GST control)","1.25 fold enrichment (6-mer frequency, TF over GST control)","1.29 fold enrichment (6-mer frequency, TF over GST control)","1.28 fold enrichment (6-mer frequency, TF over GST control)","1.3 fold enrichment (6-mer frequency, TF over GST control)","1.32 fold enrichment (6-mer frequency, TF over GST control)","1.22 fold enrichment (6-mer frequency, TF over GST control)","1.3 fold enrichment (6-mer frequency, TF over GST control)","1.3 fold enrichment (6-mer frequency, TF over GST control)"
CTCTAC,"1.51 fold enrichment (6-mer frequency, TF over GST control)","1.51 fold enrichment (6-mer frequency, TF over GST control)","1.56 fold enrichment (6-mer frequency, TF over GST control)","1.6 fold enrichment (6-mer frequency, TF over GST control)","1.59 fold enrichment (6-mer frequency, TF over GST control)","1.54 fold enrichment (6-mer frequency, TF over GST control)","1.45 fold enrichment (6-mer frequency, TF over GST control)","1.63 fold enrichment (6-mer frequency, TF over GST control)","1.27 fold enrichment (6-mer frequency, TF over GST control)"
ATCTAA,"1.21 fold enrichment (6-mer frequency, TF over GST control)","1.24 fold enrichment (6-mer frequency, TF over GST control)","1.23 fold enrichment (6-mer frequency, TF over GST control)","1.17 fold enrichment (6-mer frequency, TF over GST control)","1.23 fold enrichment (6-mer frequency, TF over GST control)","1.23 fold enrichment (6-mer frequency, TF over GST control)","1.13 fold enrichment (6-mer frequency, TF over GST control)","1.21 fold enrichment (6-mer frequency, TF over GST control)","1.16 fold enrichment (6-mer frequency, TF over GST control)"
CCTGGA,"1.53 fold enrichment (6-mer frequency, TF over GST control)","1.44 fold enrichment (6-mer frequency, TF over GST control)","1.43 fold enrichment (6-mer frequency, TF over GST control)","1.45 fold enrichment (6-mer frequency, TF over GST control)","1.4 fold enrichment (6-mer frequency, TF over GST control)","1.44 fold enrichment (6-mer frequency, TF over GST control)","1.21 fold enrichment (6-mer frequency, TF over GST control)","1.5 fold enrichment (6-mer frequency, TF over GST control)","1.39 fold enrichment (6-mer frequency, TF over GST control)"
TACATA,"1.18 fold enrichment (6-mer frequency, TF over GST control)","1.19 fold enrichment (6-mer frequency, TF over GST control)","1.22 fold enrichment (6-mer frequency, TF over GST control)","1.24 fold enrichment (6-mer frequency, TF over GST control)","1.18 fold enrichment (6-mer frequency, TF over GST control)","1.17 fold enrichment (6-mer frequency, TF over GST control)","1.15 fold enrichment (6-mer frequency, TF over GST control)","1.22 fold enrichment (6-mer frequency, TF over GST control)","1.19 fold enrichment (6-mer frequency, TF over GST control)"

# — PMC7862700, “An all-to-all approach to the identification of sequence-specific readers for epigenetic DNA modifications on cytosine”
